# Unmarked numbers belong to inactive results. Unless noted, the rule behind the calls is not given here.
# What was measured:
# [1] = hESC survival regulators, cell-based (AID 493140); conditions: human embryonic stem cell survival screen; hits give high values;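 note: cells exposed to compounds for four days before counting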
# [2] = Cy5 fluorescence interference with SSB-bound oligo, artefact control for HCV NS3 helicase inhibitor project, biochemical, NIH Clinical Collection, E. coli SSB (AID 743268)
# [3] = test system: Hepatitis C virus NS3 helicase; assay: HCV NS3 helicase inhibitors, primary screen, biochemical, fluorescence polarization, NIH Clinical Collection (AID 743270); conditions: NS3 helicase binding to Cy5-dT15 DNA, hits give high values, concentration not given here
# [4] = target: Single-stranded DNA-binding protein (Escherichia coli (strain K12)) (UniProt P0AGE0); assay: E. coli SSB displacement from DNA, counter-screen for HCV NS3 helicase inhibitor project, biochemical, fluorescence polarization, NIH Clinical Collection (AID 743271; in the data active = inhibition above about 28%); conditions: hits give high values, concentration not given here
# [5] = fluorescence interference in NS3h assay format, artefact control for HCV NS3 helicase inhibitor project, biochemical, NIH Clinical Collection (AID 743272); conditions: fluorescence interference counterscreen, hits give low values;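 note: HCV NS3 helicase with a Cy5 labelled single stranded DNA probe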
# [6] = circadian clock period modulators, cell-based, LOPAC library, luminescence reporter (AID 2774); conditions: circadian reporter cells, at 7 µM, actives lie on both sides;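 note: values are relative to mean of DMSO wells on each plate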
compound,measurement,setting,value
C=C(NC(=O)C(=C)NC(=O)c1csc(C2=NC3c4csc(n4)C4NC(=O)c5csc(n5)C(C(C)(O)C(C)O)NC(=O)C5CSC(=N5)/C(=C/C)NC(=O)C(C(C)O)NC(=O)c5csc(n5)C3(CC2)NC(=O)C(C)NC(=O)C(=C)NC(=O)C(C)NC(=O)C(C(C)CC)NC2C=Cc3c(C(C)O)cc(nc3C2O)C(=O)OC4C)n1)C(N)=O (stereo not drawn),survival,[1],0.917
CO[C@H]1/C=C/O[C@@]2(C)Oc3c(C)c(O)c4c(O)c(c5c(c4c3C2=O)=NC2(CCN(CC(C)C)CC2)N=5)NC(=O)/C(C)=C\C=C\[C@H](C)[C@H](O)[C@@H](C)[C@@H](O)[C@@H](C)[C@H](OC(C)=O)[C@@H]1C,fluorescence ratio,[2],1.02
same,inhibition,[3],1.36%
same,inhibition,[4],6.39%
same,fluorescence ratio,[5],0.96
N#C/C(=C\c1c[nH]c2ccccc12)C(=O)c1ccc(O)c(O)c1,period change,[6],0.275 h
CCn1cc(C(=O)O)c(=O)c2ccc(Cc3ccccc3)nc21,period change,[6],-0.035 h
CC(N)=NCCC[C@H](N)C(=O)O,period change,[6],0.025 h
